# Experimental data from PubChem BioAssay (NCI).
# About 83,000 compounds went through this panel and 20% of them were active in at least one assay; those are over-represented in the sample as a whole.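 Results are percent growth after 48 hours of single-concentration exposure. 100 means growth as in untreated cells, lower positive values show inhibition; negative values down to -100 show cell death.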 Values without a mark were called inactive. Activity calls are given as the source filed them. How the source made its calls: active means growth percent below 10; inactive means the rest.
# Tests used:
# Experiment in all cases: NCI-60 one-dose screen, 48 h (100 = growth as untreated, 0 = no growth, -100 = all killed)
# Conditions in all cases: 10 µM unless noted
# HCT-15 colon = system: HCT-15 colon
# HT29 colon = system: HT29 colon
# SNB-75 CNS = system: SNB-75 CNS
# SNB-19 CNS = system: SNB-19 CNS
# U251 CNS = system: U251 CNS
# PC-3 prostate = system: PC-3 prostate
# SK-MEL-5 melanoma = system: SK-MEL-5 melanoma
# UACC-62 melanoma = system: UACC-62 melanoma
# LOX IMVI melanoma = system: LOX IMVI melanoma
# SK-MEL-28 melanoma = system: SK-MEL-28 melanoma
# SK-MEL-2 melanoma = system: SK-MEL-2 melanoma
# EKVX NSCLC = system: EKVX NSCLC
# SN12C renal = system: SN12C renal
# UO-31 renal = system: UO-31 renal
# TK-10 renal = system: TK-10 renal
# ACHN renal = system: ACHN renal
# CAKI-1 renal = system: CAKI-1 renal
# A498 renal = system: A498 renal
# CCRF-CEM leukemia = system: CCRF-CEM leukemia
# MOLT-4 leukemia = system: MOLT-4 leukemia
Structure (SMILES),growth (HCT-15 colon),growth (HT29 colon),growth (SNB-75 CNS),growth (SNB-19 CNS),growth (U251 CNS),growth (PC-3 prostate),growth (SK-MEL-5 melanoma),growth (UACC-62 melanoma),growth (LOX IMVI melanoma),growth (SK-MEL-28 melanoma),growth (SK-MEL-2 melanoma),growth (EKVX NSCLC),growth (SN12C renal),growth (UO-31 renal),growth (TK-10 renal),growth (ACHN renal),growth (CAKI-1 renal),growth (A498 renal),growth (CCRF-CEM leukemia),growth (MOLT-4 leukemia)
O=C(Nc1ccc(Cl)cc1F)c1ccccc1O,42.7%,96.4%,36.4%,45.8%,34.6%,59.6%,-47.5% (active),9.27% (active),28.2%,29.9%,2.56% (active),66.2%,13.7%,9.45% (active),56.6%,34.2%,35.8%,-21.8% (active),53.2%,29.7%
CCOC(=O)Nc1ccc(-c2nc(-c3cccc(OC)c3)c(-c3ccnc(Br)c3)[nH]2)cc1,5.65% (active),25.7%,32.6%,46.1%,39%,11.2%,25.7%,21.2%,4.57% (active),42%,38.3%,30.1%,48.9%,16.3%,71.4%,24.3%,32.7%,22.4%,16.7%,14.3%
Oc1c(I)cc(I)cc1CNCCCN(Cc1ccccn1)Cc1ccccn1,-37.7% (active),-12.9% (active),-89% (active),2.67% (active),-12.9% (active),-55.5% (active),-96.9% (active),-55.5% (active),-91.7% (active),-33.8% (active),-30.9% (active),-85.6% (active),-50.1% (active),-100% (active),-78.5% (active),-100% (active),-96.1% (active),-98.4% (active),3.65% (active),-10.5% (active)
COc1cc(C(=O)c2cc(C)c3[nH]c4ccc(O)cc4c3c2C)cc(OC)c1OC,8.88% (active),14.5%,37.3%,54.1%,11.5%,24.9%,-49.4% (active),59.8%,13%,55.7%,62.3%,35.9%,25%,22.2%,93.3%,24.3%,24.5%,-12.7% (active),15.5%,15.1%
CCCCOc1nc2c(C)cccc2cc1-c1cc(-c2ccc(Cl)cc2)nc(-c2ccc(Cl)cc2)c1,103%,103%,106%,92.3%,100%,94.8%,103%,97.8%,98.3%,101%,102%,101%,96%,95.6%,108%,101%,93.9%,90.4%,103%,103%
CC/C=C\C[C@@H](O)C/C=C1/C(=O)C=C[C@H]1C/C=C\CCCC(=O)OC,-31.3% (active),-58.5% (active),90.8%,33.7%,8.72% (active),-21.1% (active),-82.2% (active),-50.6% (active),-69% (active),-32.8% (active),77.9%,88.2%,-29.5% (active),16.9%,31.1%,26.8%,17.9%,97.4%,-9.05% (active),-4.62% (active)
CC(=O)CC(c1ccccc1)c1c(C)[nH]c2ccccc12 (stereo not given),97.5%,103%,60.3%,93.2%,105%,87.9%,99.3%,86.7%,90.5%,102%,105%,85.9%,94%,72.6%,117%,92.8%,77.8%,88.1%,101%,95%
COc1ccc(NC(=O)n2nc(/C=C\c3ccc(O)c(OC)c3)cc2/C=C\c2ccc(O)c(OC)c2)cc1,13.2%,31.3%,32.6%,38.9%,26%,28.4%,9.04% (active),25.5%,27.6%,34.5%,21.4%,52.4%,31.4%,22.7%,63.8%,26%,38.1%,82.5%,11.8%,12.2%
COc1ccc(CNC(=O)C(=O)[C@H](Cc2ccccc2)NC(=O)c2[nH]c3ccccc3c(=O)c2C)cc1,103%,108%,87.4%,100%,100%,95.1%,100%,95.6%,102%,103%,109%,95.5%,86.6%,97.4%,98.8%,100%,94.4%,100%,110%,97.7%
NS(=O)(=O)c1ccc(N=Nc2ccc(-c3nn4cc(-c5ccccc5)nc4s3)cc2)cc1,99.2%,99.1%,86.1%,108%,99.7%,94%,101%,101%,96.9%,105%,99.4%,96.7%,108%,89.4%,88.5%,99.8%,85.9%,97.5%,111%,105%
Nc1nc(-c2cccc3ccccc23)cc2ccccc12,3.98% (active),1.11% (active),7.16% (active),12%,16.3%,20.5%,11%,23.5%,20.9%,48.2%,27.7%,46%,35.8%,19.6%,55.8%,36.6%,15.6%,-19.8% (active),29%,-3.33% (active)
CCN(CC)c1ccc(C2=NN(C(C)=O)C(c3cc(OC)c(OC)c(OC)c3)C2)cc1 (stereo not given),12.8%,8.86% (active),17.8%,40.1%,18.7%,20.4%,23.4%,13.1%,31.5%,51.8%,31.8%,29.8%,38.5%,-19% (active),39.9%,40.3%,21%,-22.1% (active),12.6%,5.57% (active)
CCc1cccc2c1S/C(=C/c1ccc(OC)cc1)C2=O,28.1%,84.5%,26.6%,45.2%,41.7%,33.9%,57.2%,31.2%,40.3%,59.3%,51%,93.9%,49.4%,52.9%,127%,54.1%,6.96% (active),104%,35.7%,34.5%
